# Assay results taken from PubChem BioAssay (EPA / NIEHS).
# The source holds several records for some structures; these can differ, active in one and inactive in another. Activity calls are given as the source filed them. The calls were made as follows: active = hit-call score of the fitted dose curve at least 0.9, where 1 is the maximum; inactive = score below 0.9.
# Legend:
# [1] = BSK_LPS_PGE2: BioMAP Diversity Plus: LPS Assay for Prostaglandin E2 (PGE2) Biomarker Activity (AID 2283082); conditions: primary human HUVEC with PBMC; actives raise or lower the signal
# How it was run: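 HUVEC plus PBMC co-culture stimulated with LPS; secreted PGE2 quantified by ELISA 24 h after chemical dosing. Activity fitted bidirectionally against DMSO as negative control and baseline; parallel SRB total-protein staining served as cytotoxicity check.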
# [2] = read-out: Macrophage colony-stimulating factor (MCSF), CSF1 (gene 1435); assay: BSK_LPS_MCSF: BioMAP Diversity Plus: LPS Assay for Macrophage colony-stimulating factor (MCSF) Biomarker Activity (AID 2283083); conditions: primary human HUVEC with PBMC; actives raise or lower the signal
# How it was run: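 HUVEC–PBMC co-culture, M-CSF measured by ELISA 24 h after chemical dosing. Fitted in both directions relative to DMSO as negative control; overt cytotoxicity assessed by SRB total-protein staining in parallel cultures.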
# [3] = read-out: Tissue Factor, F3 (gene 2152); assay: BSK_LPS_TissueFactor: BioMAP Diversity Plus: LPS Assay for Tissue Factor Biomarker Activity (AID 2283084); conditions: primary human HUVEC with PBMC; actives raise or lower the signal
# How it was run: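 Human umbilical vein endothelial cells co-cultured with PBMC were dosed with compound. Cell-surface CD142 was measured by ELISA 24 h later. Activity was fitted bidirectionally against DMSO, with SRB total-protein staining in parallel cultures for cytotoxicity.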
# [4] = read-out: Tumor necrosis factor (Homo sapiens) (UniProt P01375); assay: BSK_LPS_TNFa: BioMAP Diversity Plus: LPS Assay for Tumour Necrosis Factor alpha (TNFa) Biomarker Activity (AID 2283085); conditions: primary human HUVEC with PBMC; actives raise or lower the signal
# How it was run: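 Human umbilical vein endothelial cells co-cultured with PBMC were exposed to test chemical and TNFa measured by ELISA 24 h after dosing. Bidirectional curve fitting was done relative to DMSO as negative control and baseline.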
# CD38, CD38 (gene 952) = assay: BSK_SAg_CD38: BioMAP Diversity Plus: SAg Assay for CD38 Biomarker Activity (AID 2283087); conditions: primary human HUVEC with PBMC; actives raise or lower the signal
# How it was run: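 Fluorescence ELISA of cell-surface CD38 served as the read-out, with either increase or decrease fitted against DMSO controls. Cells were a human umbilical vein endothelium plus PBMC co-culture under SEB/TSST-1 stimulation, measured 24 h after dosing.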
# CD40, CD40 (gene 958) = assay: BSK_SAg_CD40: BioMAP Diversity Plus: SAg Assay for CD40 Biomarker Activity (AID 2283088); conditions: primary human HUVEC with PBMC; actives raise or lower the signal
# How it was run: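 HUVEC plus PBMC co-culture, superantigen-activated, with CD40 read by ELISA 24 h after dosing. Curves fitted in both directions against DMSO. Overt cytotoxicity checked by parallel SRB total-protein staining.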
# CD69, CD69 (gene 969) = assay: BSK_SAg_CD69: BioMAP Diversity Plus: SAg Assay for CD69 Biomarker Activity (AID 2283089); conditions: primary human HUVEC with PBMC; actives raise or lower the signal;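 as to AC50: cell surface CD69 protein quantified by ELISA with fluorescence detection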
# How it was run: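 Primary human vascular co-culture (umbilical vein endothelium with peripheral blood mononuclear cells) exposed to test chemical for 24 h. CD69 levels quantified by fluorescence ELISA; DMSO served as negative control for bidirectional fitting.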
# [5] = read-out: Monocyte Chemoattractant Protein-1 (MCP1), CCL2 (gene 6347); assay: BSK_SAg_MCP1: BioMAP Diversity Plus: SAg Assay for Monocyte Chemoattractant Protein-1 (MCP1) Biomarker Activity (AID 2283090); conditions: primary human HUVEC with PBMC; actives raise or lower the signal
# How it was run: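 MCP-1 levels in the endothelial–PBMC SAg co-culture were quantified by ELISA at 24 h post-dosing; both increases and decreases versus DMSO scored. Cytotoxicity monitored by SRB total protein in parallel cultures.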
# [6] = read-out: E-selectin (Homo sapiens) (UniProt P16581); assay: BSK_SAg_Eselectin: BioMAP Diversity Plus: SAg Assay for Eselectin Biomarker Activity (AID 2283091); conditions: primary human HUVEC with PBMC; actives raise or lower the signal
# How it was run: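 Human umbilical vein endothelial cells co-cultured with peripheral blood mononuclear cells, SAg system. E-selectin is measured by ELISA 24 h after dosing and fitted bidirectionally against DMSO. Cytotoxicity is checked by SRB staining of parallel cultures.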
# [7] = read-out: Monokine induced gamma interferon (MIG), CXCL9 (gene 4283); assay: BSK_SAg_MIG: BioMAP Diversity Plus: SAg Assay for Monokine induced gamma interferon (MIG) Biomarker Activity (AID 2283092); conditions: primary human HUVEC with PBMC; actives raise or lower the signal
# How it was run: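 Endothelial cells and PBMC were co-cultured, exposed to test chemicals, and sampled 24 h later. MIG was measured by ELISA, and responses were fitted in both directions relative to DMSO.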
# [8] = BSK_SAg_PBMCCytotoxicity: PBMC Cytotoxicity Assessment in the BioMAP Diversity Plus: SAg Assay (AID 2283093); conditions: primary human HUVEC with PBMC;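 also: PBMC viability measured as Alamar Blue reduction fluorescence at 546/580 nm; fitted both ways against DMSO so a hit may be loss or gain of signal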;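 as to AC50: PBMC superantigen activated with SEB plus TSST-1 one hour after compound addition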
# How it was run: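 HUVEC/PBMC co-culture; PBMC exposed to chemical 1 h before SEB and TSST-1 activation (20 ng/mL each), incubated 90 h, then Alamar Blue 6 h, fluorescence 546/580 nm. Bidirectional fit versus DMSO baseline.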
# [9] = read-out: Interleukin-8 (IL8), CXCL8 (gene 3576); assay: BSK_SAg_IL8: BioMAP Diversity Plus: SAg Assay for Interleukin-8 (IL8) Biomarker Activity (AID 2283094); conditions: primary human HUVEC with PBMC; actives raise or lower the signal
# How it was run: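 Human umbilical vein endothelial cells co-cultured with peripheral blood mononuclear cells; IL-8 measured by ELISA 24 h after chemical dosing. Bidirectional concentration-response fitting used DMSO as negative control and activity baseline.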
# [10] = BSK_SAg_Proliferation: Cell Proliferation Assessment in the BioMAP Diversity Plus: SAg Assay (AID 2283095); conditions: primary human HUVEC with PBMC;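 also: relative cell number as total protein by SRB absorbance in sub-confluent culture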
# How it was run: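 Human umbilical vein endothelial cells co-cultured with peripheral blood mononuclear cells; total protein measured by sulforhodamine B staining (0.1% SRB after 10% TCA fixation), absorbance at 560 nm, at 96 h. Bidirectional fit against DMSO baseline.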
# [11] = BSK_SAg_SRB: Viability Assessment in the BioMAP Diversity Plus: SAg Assay (AID 2283096); conditions: primary human HUVEC with PBMC;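 also: cells read one day after compound addition; hits may be either gain or loss of signal compared with DMSO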
# How it was run: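 Human umbilical vein endothelial cells co-cultured with PBMC, read 24 h after compound dosing. Total protein measured by sulforhodamine B staining (0.1% SRB after 10% TCA fixation, absorbance 560 nm); bidirectional fit versus DMSO baseline.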
# [12] = read-out: Vascular cell adhesion molecule 1 (VCAM1), VCAM1 (gene 7412); assay: BSK_LPS_VCAM1: BioMAP Diversity Plus: LPS Assay for Vascular cell adhesion molecule 1 (VCAM1) Biomarker Activity (AID 2283086); conditions: primary human HUVEC with PBMC; actives raise or lower the signal
# How it was run: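 Human umbilical vein endothelial cells co-cultured with peripheral blood mononuclear cells under LPS stimulation were exposed to test chemical for 24 h. VCAM-1 levels were then measured by ELISA, with bidirectional curve fitting relative to DMSO as negative control and baseline.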
# Chain of E-selectin (Homo sapiens) (P16581 whole entry, looked up): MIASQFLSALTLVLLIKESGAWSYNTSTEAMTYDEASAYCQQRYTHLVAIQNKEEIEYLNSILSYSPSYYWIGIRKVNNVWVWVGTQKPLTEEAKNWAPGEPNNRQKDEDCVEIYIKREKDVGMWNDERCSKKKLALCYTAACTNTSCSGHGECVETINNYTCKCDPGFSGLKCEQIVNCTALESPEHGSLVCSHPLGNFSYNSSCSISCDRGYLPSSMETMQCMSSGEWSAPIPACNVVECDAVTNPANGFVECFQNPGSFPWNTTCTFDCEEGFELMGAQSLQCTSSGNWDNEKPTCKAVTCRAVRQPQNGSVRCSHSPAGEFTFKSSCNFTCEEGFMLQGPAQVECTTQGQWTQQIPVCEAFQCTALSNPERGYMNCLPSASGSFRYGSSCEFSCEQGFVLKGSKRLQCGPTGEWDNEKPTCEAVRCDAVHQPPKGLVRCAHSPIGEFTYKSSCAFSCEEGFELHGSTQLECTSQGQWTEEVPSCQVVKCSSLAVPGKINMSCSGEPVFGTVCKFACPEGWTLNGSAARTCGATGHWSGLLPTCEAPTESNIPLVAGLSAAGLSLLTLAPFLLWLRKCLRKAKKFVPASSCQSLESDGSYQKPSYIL
# Chain of Tumor necrosis factor (Homo sapiens) (P01375 whole entry, looked up): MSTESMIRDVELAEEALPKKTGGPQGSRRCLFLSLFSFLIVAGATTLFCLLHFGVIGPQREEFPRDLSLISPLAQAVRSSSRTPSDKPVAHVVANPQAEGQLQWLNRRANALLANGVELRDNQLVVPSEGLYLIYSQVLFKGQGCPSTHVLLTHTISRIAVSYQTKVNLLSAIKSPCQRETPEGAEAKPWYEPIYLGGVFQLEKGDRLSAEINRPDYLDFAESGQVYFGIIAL
smiles,measurement,setting,value
C=C(C)C(=O)O[C@H]1C[C@@H]2CC[C@@]1(C)C2(C)C,outcome,[1],inactive
same,AC50,[2],29.9 µM (active)
same,AC50,[3],36.8 µM (active)
same,outcome,[4],inactive
same,AC50,"CD38, CD38 (gene 952)",33.8 µM (active)
same,AC50,"CD40, CD40 (gene 958)",31.8 µM (active)
same,AC50,"CD69, CD69 (gene 969)",30.8 µM (active)
same,AC50,[5],34.1 µM (active)
same,AC50,[6],34 µM (active)
same,AC50,[7],36.3 µM (active)
same,AC50,[8],33.1 µM (active)
same,AC50,[9],35.3 µM (active)
same,AC50,[10],30.7 µM (active)
same,AC50,[11],30.9 µM (active)
CC(=O)OCCC(C)CC(C)(C)C (stereo unspecified),outcome,[2],inactive
same,outcome,[3],inactive
same,outcome,[4],inactive
same,outcome,[12],inactive
same,outcome,"CD38, CD38 (gene 952)",inactive
same,outcome,"CD40, CD40 (gene 958)",inactive
same,outcome,"CD69, CD69 (gene 969)",inactive
same,outcome,[5],inactive
same,outcome,[6],inactive
same,outcome,[7],inactive
same,outcome,[8],inactive
same,outcome,[9],inactive
same,AC50,[10],1.85 µM (active)
same,outcome,[10],inactive
same,outcome,[11],inactive
BrC1CCC(Br)C(Br)CCC(Br)C(Br)CCC1Br (stereo unspecified),AC50,[2],4.67 µM (active)
same,outcome,[3],inactive
same,outcome,[4],inactive
same,AC50,[12],4.54 µM (active)
same,AC50,"CD38, CD38 (gene 952)",4.57 µM (active)
same,AC50,"CD40, CD40 (gene 958)",4.59 µM (active)
same,outcome,"CD69, CD69 (gene 969)",inactive
same,outcome,[5],inactive
same,outcome,[6],inactive
same,outcome,[7],inactive
same,AC50,[8],2.03 µM (active)
same,outcome,[9],inactive
same,AC50,[10],4.63 µM (active)
same,AC50,[11],4.67 µM (active)
CC[Si](OC(C)=O)(OC(C)=O)OC(C)=O,outcome,[2],inactive
same,outcome,[3],inactive
same,outcome,[4],inactive
same,outcome,[12],inactive
same,outcome,"CD38, CD38 (gene 952)",inactive
same,outcome,"CD40, CD40 (gene 958)",inactive
same,outcome,"CD69, CD69 (gene 969)",inactive
same,outcome,[5],inactive
same,outcome,[6],inactive
same,outcome,[7],inactive
same,outcome,[8],inactive
same,outcome,[9],inactive
same,outcome,[10],inactive
same,outcome,[11],inactive
CC(C)Oc1ccccc1O,outcome,[1],inactive
same,outcome,[2],inactive
same,outcome,[3],inactive
same,outcome,[4],inactive
same,outcome,[12],inactive
same,outcome,"CD38, CD38 (gene 952)",inactive
same,outcome,"CD40, CD40 (gene 958)",inactive
same,outcome,"CD69, CD69 (gene 969)",inactive
same,outcome,[5],inactive
same,outcome,[6],inactive
same,outcome,[7],inactive
same,outcome,[8],inactive
same,outcome,[9],inactive
same,outcome,[10],inactive
same,outcome,[11],inactive
CCC(=O)OCc1ccccc1,outcome,[1],inactive
same,outcome,[2],inactive
same,outcome,[3],inactive
same,outcome,[4],inactive
same,outcome,"CD38, CD38 (gene 952)",inactive
same,outcome,"CD40, CD40 (gene 958)",inactive
same,outcome,"CD69, CD69 (gene 969)",inactive
same,outcome,[5],inactive
same,outcome,[6],inactive
same,outcome,[7],inactive
same,outcome,[8],inactive
same,outcome,[9],inactive
same,outcome,[10],inactive
same,outcome,[11],inactive
